Beta apoptosis: blocks beta cell apoptosis; INS-1E cytokine-induced death, ATP luminescence, 48 h; percent of positive-control rescue, neutral wells zero; 300,000 compounds, 0.8% hits; AID 435005; protection from apoptosis, % (concentration not given with the values);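 active means Every replicate reaches about 75%, or at least half do and their mean reaches it too, limit read from the data; inconclusive means At least half of replicates reach the limit but their mean does not; inactive means Under half of replicates reach the limit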;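 further: 0% = cytokine-treated negative control wells and 100% = positive control rescue; higher means more ATP so stronger rescue from cytokine killing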
Shn3 inh set2: reduces Shn3 3'UTR luciferase signal in osteoblasts; inhibition, % at 12.5 µM; 360,000 compounds, 0.52% hits; AID 588674; Clone20 osteoblast Shn3 3'UTR firefly luciferase, 24 h;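 active means mean inhibition of at least 75% with every replicate also reaching 75%; inconclusive means mean inhibition at least 75% but some replicate below; inactive means mean inhibition below 75%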;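 further: 0% = median of neutral control wells and 100% = pilot-screen positive control compound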
Mdm2-MdmX inh: disrupts the human Mdm2-MdmX interaction; inhibition, % at 8 µM; AID 485346; SaOS-2 split-luciferase Mdm2/MdmX complementation, luminescence; O15151+Q00987; 330,000 compounds, 3% hits;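 active means inhibition of at least 50% at 8 µM in the primary screen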
CSC inhib: cancer stem cell inhibition; cancer stem cell-like cells viability, luminescence; inhibition, % at 7.5 µM; 300,000 compounds, 1.1% hits; AID 2717; in the data active means inhibition above about 75%; inconclusive means no clear call, values can overlap the other calls; tested in HMLE shEcad cells
PAX8 reporter: PAX8 transcriptional activity inhibition | inhibition, % at 12.6 µM | AID 652154 | 360,000 compounds, 1.2% hits | RMG-I TPO-luciferase reporter, SteadyGlo, 24 h;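 active means mean replicate inhibition at least 60% with every replicate also reaching 60%; inconclusive means only one of the two criteria is met; inactive means mean below 60% and not all replicates reaching 60%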;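 further: luciferase light reporting Pax8 driven TPO promoter activity; plate controls were median of neutral control wells for no effect and mitoxantrone controls for full effect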
Gli-Sufu block: Gli-Sufu pathway antagonism; 340,000 compounds, 0.74% hits; Sufu-KO-LIGHT fibroblasts, Gli luciferase reporter luminescence; inhibition, % at 5 µM;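 active means inhibition above about 55%, limit read from the data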;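 further: 0% = DMSO-treated cells and 100% = wells with medium but no cells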
Mdm2-MdmX conf: human Mdm2/MdmX binding inhibition, confirmed | luminescent assay | shares compounds with Mdm2-MdmX inh | inhibition, % at 8 µM | 10,000 compounds, 55% hits; in the data active means inhibition above about 40%
FLuc counter: full-length luciferase inhibition in Mdm2/MdmX counter-screen; inhibition, % at 8 µM; shares compounds with Mdm2-MdmX inh; SaOS-2 full-length luciferase counterscreen, luminescence; 6,200 compounds, 77% hits;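 active means mean inhibition at 8 µM reaching about 37%, which flags the compound as non-specific, limit read from the data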;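 further: p53-null SaOS-2 cells with luciferase driven by a doxycycline-inducible promoter; compound on cells about two nights before reading with doxycycline added after day one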
The depositor's hits bear a star. Sampled rows, rich in hits. Any-hit rate of the full collection: about 4%.

For COc1ccc(-c2[nH]ncc2N=Nc2cc(C)cc(C)c2)cc1 the results were Beta apoptosis 18, Shn3 inh set2 2, Mdm2-MdmX inh 49, CSC inhib 7, PAX8 reporter 20 and Gli-Sufu block 1.
Screening COc1ccc(/C=C/C(=O)NCCc2ccc(OC)c(OC)c2)cc1 returned Beta apoptosis -1, Shn3 inh set2 -4, Mdm2-MdmX inh -2, CSC inhib 0, PAX8 reporter -5 and Gli-Sufu block -2.
Screening O=C(Cc1ccncc1)NCC[C@H]1CC[C@H](NC(=O)C2CCC2)[C@H](CO)O1 returned PAX8 reporter 3.
For CCc1ccc(/C=C/C(=O)c2c(C)cc(C)[nH]c2=O)cc1 the results were Beta apoptosis -24, Shn3 inh set2 -2, Mdm2-MdmX inh 72*, CSC inhib 8, Gli-Sufu block -6, Mdm2-MdmX conf 48* and FLuc counter 31.
Screening O=C(N/N=C/c1ccc(-c2ccc(S(=O)(=O)Nc3ncccn3)cc2)o1)c1cc2ccccc2cc1O returned Beta apoptosis 0, Shn3 inh set2 -4, Mdm2-MdmX inh 54*, CSC inhib -5, Gli-Sufu block -3 and Mdm2-MdmX conf 36.
For NC(=O)c1ccc(NC(=O)C#Cc2ccccc2)cc1 the results were Beta apoptosis -4, Shn3 inh set2 16, Mdm2-MdmX inh 85*, CSC inhib 38, PAX8 reporter 41, Gli-Sufu block 15, Mdm2-MdmX conf 77* and FLuc counter 51*.
For CN(Cc1cccc(F)c1)C(=O)c1cccc(S(=O)(=O)N2CCN(Cc3ccccc3)CC2)c1 the results were Beta apoptosis -3, Shn3 inh set2 9, Mdm2-MdmX inh 30, CSC inhib -6, PAX8 reporter -2 and Gli-Sufu block 7.
For O=C1C2C(c3ccccc3)CC=CC2[C@H](c2ccc3ccccc3c2)N1Cc1ccccc1 (stereo partly specified) the results were Beta apoptosis 10, Shn3 inh set2 20, Mdm2-MdmX inh 57*, CSC inhib 56, PAX8 reporter -10, Gli-Sufu block 34 and Mdm2-MdmX conf 30.
Screening NCC[C@@H]1CC[C@@H](NC(=O)C2CCCCC2)[C@H](CO)O1 returned PAX8 reporter -19.
Screening C[C@@H](C(=O)NC1CCN(Cc2ccccc2)CC1)N1C(=O)N2CCc3c([nH]c4ccccc34)[C@@]2(C)C1=O returned Beta apoptosis 8, Shn3 inh set2 23, Mdm2-MdmX inh 11, CSC inhib -3 and Gli-Sufu block 4.
N#Cc1c2ccc([N+](=O)[O-])cc2[n+]([O-])n1-c1ccccc1 was read as Beta apoptosis 101*, Shn3 inh set2 31, Mdm2-MdmX inh 77*, PAX8 reporter 68* and Mdm2-MdmX conf 35.
CN(C)CC(=O)N1[C@@H](C#N)[C@H](c2ccc(C#CC3CCCCC3)cc2)[C@@H]1CO was read as PAX8 reporter -26.
For CC[C@@]1(c2ccccc2OC)ON(c2ccccc2C(F)(F)F)C1=O the results were Beta apoptosis -16, Shn3 inh set2 -5, Mdm2-MdmX inh 89*, CSC inhib 57, PAX8 reporter 60, Gli-Sufu block -5, Mdm2-MdmX conf 80* and FLuc counter 51*.
Screening C[C@H]1CN([C@@H](C)CO)C(=O)c2cc(NC(=O)C3CCCCC3)ccc2O[C@@H]1CN(C)C(=O)Nc1ccc(C(F)(F)F)cc1 returned PAX8 reporter -1.
For CC(=O)Nc1ncnc2c1c(-c1ccc(Cl)cc1)nn2C(C)(C)C the results were Beta apoptosis -1, Shn3 inh set2 34, Mdm2-MdmX inh 73*, CSC inhib 19, PAX8 reporter -2, Gli-Sufu block 18, Mdm2-MdmX conf 37 and FLuc counter 55*.
COc1ccc(-c2cc(-c3ccccc3)c(C#N)c(S(C)(=O)=O)n2)cc1 was read as Beta apoptosis -1, Shn3 inh set2 -39, Mdm2-MdmX inh 90*, CSC inhib -1, PAX8 reporter 93*, Gli-Sufu block -7 and Mdm2-MdmX conf -24.
Screening O=C(O)c1ccccc1NSc1ccccc1[N+](=O)[O-] returned Beta apoptosis 3, Shn3 inh set2 -12, Mdm2-MdmX inh 9, CSC inhib 9, PAX8 reporter 13 and Gli-Sufu block -1.
`COc1ccc(-n2nnnc2SCC(=O)NCCc2ccccc2)cc1OC` gave Beta apoptosis 1, Shn3 inh set2 -5, Mdm2-MdmX inh -10, CSC inhib 12, PAX8 reporter 25 and Gli-Sufu block 10.
Screening CC1Cn2c(Cc3ccccc3)nnc2S1 (stereo unspecified) returned Shn3 inh set2 7 and PAX8 reporter 5.
`CC(=O)Nc1ccc(NC(=O)c2c([N+](=O)[O-])c(C(C)(C)C)nn2C)cc1` gave Beta apoptosis -4, Shn3 inh set2 9, Mdm2-MdmX inh 11, CSC inhib -5, PAX8 reporter 4 and Gli-Sufu block 3.
Screening O=C(C[C@H]1CC[C@H](NC(=O)Nc2ccccc2)[C@@H](CO)O1)NCc1ccccn1 returned PAX8 reporter -13.
`c1ccc(-c2cc(NCCN3CCCCC3)c3ccccc3n2)cc1` gave Shn3 inh set2 26, Mdm2-MdmX inh 57*, PAX8 reporter 0, Gli-Sufu block 10, Mdm2-MdmX conf 46* and FLuc counter 51*.
`Nc1ccc(Cc2nc3cc4ccccc4cc3[nH]2)cc1` gave Beta apoptosis -1, Mdm2-MdmX inh 69*, CSC inhib 37, Gli-Sufu block -34, Mdm2-MdmX conf 34 and FLuc counter 70*.
Screening CCOc1ccc(NS(=O)(=O)c2ccc(-c3cnc(C4CC4)o3)cc2)cc1 returned Beta apoptosis -2, Shn3 inh set2 19, Mdm2-MdmX inh 57*, CSC inhib -13, PAX8 reporter 14, Gli-Sufu block 7, Mdm2-MdmX conf 57* and FLuc counter 52*.
`CC(=O)Nc1ccc2c(c1)C(=O)N(C)[C@H]1CC[C@H](CC(=O)NCc3ccccc3)O[C@H]1CO2` gave PAX8 reporter -7.
CN1C(=O)c2cc(NC(=O)C3CCOCC3)ccc2OC[C@H]2O[C@H](CC(=O)NCC3CCCCC3)CC[C@H]21 was read as PAX8 reporter -6.
`CCN(CC)S(=O)(=O)c1ccc(/C(O)=C(\C#N)c2nc3ccccc3n2C)cc1` gave Beta apoptosis 14, Shn3 inh set2 23, Mdm2-MdmX inh 19, CSC inhib 35 and Gli-Sufu block -8.
Screening N#CCSc1n[nH]c2nc3c(c(=O)n12)C1(CCCC1)Cc1ccccc1-3 returned Beta apoptosis -9, Shn3 inh set2 9, Mdm2-MdmX inh 0, CSC inhib 22 and Gli-Sufu block 9.

Compound activity from PubChem BioAssay.
